Rows were chosen to be rich in hits. Some 7.3% of all compounds tested hit in one or more screens of this group.
VACV Venus inh: qHTS for Stage-Specific Inhibitors of Vaccinia Orthopoxvirus: Venus Reporter Primary qHTS | 330,000 tested, 0.46% active | Potency, µM (top dose mostly 36.5 µM), inactives show at the top dose activity change, negative = inhibition, most hits filed as inhibitors | Vaccinia virus Venus reporter expression, fluorescence; calls by dose curve; tested in A549 cells; also: potency is read from the fitted curve at half-maximal effect; nearly all actives have a fitted effect of over 30% in size
HCV inhibitor: qHTS Assay for Inhibitors of Hepatitis C Virus (HCV). Potency, µM (top dose mostly 41.8 µM), inactives show top-dose activity change, negative = inhibition, most hits filed as inhibitors. Huh7.5.1 HCVcc-Cre infection, luciferase reporter, 44 h. AID 651820, 2012. 340,000 tested, 3.4% active; active = well fitted inhibition curve with a large enough effect; inconclusive = small, poorly fitted or top-dose-only effect, or another doubt; inactive = no such curve, though single readings can be large or run the other way; also: potency is read from the fitted curve at half-maximal effect
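Cells seeded at 1,000/well and cultured 4 h, then compounds added followed by HCVcc-Cre virus (~0.5 moi). After 44 h further culture, luciferase substrate was added, plates held 15 min at room temperature, and luminescence read for 15 sec.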
FMDV inh: High Throughput Screening for Foot and Mouth Disease Virus Antivirals; FMDV antiviral cell-based qHTS; 410,000 tested, 1.2% active; Potency, µM (highest dose often 57.9 µM), for the others: at the highest dose activity change, negative = inhibition, usual class: inhibitors; calls by dose curve; tested in HEK293T cells; also: read-out not given here; potency is read from the fitted curve at half-maximal effect; nearly all actives have a fitted effect of over 45% in size
HCMV inh: qHTS Assay for inhibitors of the human cytomegalovirus (HCMV); 410,000 tested, 4.5% active; HFF cells, HCMV-luciferase reporter, 72 h; hits give low values; activity change, negative = inhibition, % at 57.5 µM; in the data active = activity change below about -60%; inconclusive = no clear call, values can overlap the other calls; inactive = above about -39%
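After 16 h attachment at 37C, HFF cells received test compound and HCMV-luciferase (1 PFU/cell); reporter luminescence read 72 h later, data normalized against buffer-only and known inhibitor Salinomycin.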
VACV mCherry inh: qHTS for Stage-Specific Inhibitors of Vaccinia Orthopoxvirus: mCherry Reporter Primary qHTS | 310,000 tested, 0.63% active | Vaccinia virus mCherry reporter infection, fluorescence | AID 720579, 2013 | Potency, µM (titrated, usually from 36.5 µM), without a hit: at the top dose activity change, negative = inhibition, most hits filed as inhibitors; calls by dose curve; tested in A549 cells; also: potency is read from the fitted curve at half-maximal effect; nearly all actives have a fitted effect of over 35% in size
* marks the source's active call; other numbers are inactive results; i = inactive; u = inconclusive; x = not tested or not shown; ! = a repeat was not active; [ ] = dose if it differs, or a comment. % is scaled to controls: 0 for no effect and ±100 for the full control effect.

SMILES	VACV Venus inh	HCV inhibitor	FMDV inh	HCMV inh	VACV mCherry inh
O=C(O)c1cccc(S(=O)(=O)Nc2ccccc2Oc2ccccc2)c1	-13%	x	-23%	93	-2%
O=S(=O)(NCc1nnc2n1CCN(Cc1ccccc1Cl)CC2)c1ccccc1	-10%	x	-12%	x	i
Cc1ccc2c(c1C)NC(=O)CC2c1ccc(Cl)cc1Cl (centres undefined)	-24%	x	u	-14	-25%
COCCC(=O)Nc1ccc2c(c1)CN(C(=O)c1ccc(CSC)o1)CC2	-23%	10µM*	5%	50	6%
CCOc1cc(N2CCOCC2)c(OCC)cc1NC(=O)CSc1ncccc1C(=O)O	5%	6%	-12%	-12	u
Cc1ccc(C)c(S(=O)(=O)N2CCN(CC(=O)NC(C)c3ccccc3)CC2)c1 (centres undefined)	x	u	-23%	-5	x
Cc1ccc(C(C)NC(=O)C2CCCC2)c(C)c1 (centres undefined)	x	-3%	-17%	-5	x
Cc1c(C(=O)NCc2ccco2)cnn1-c1ncc2c(n1)-c1ccccc1CC2	-28%	x	48%	x	-15%
COc1cccc(NC(=O)c2cc(-c3ccncc3)nc3c(C)cc(C)cc23)c1	-3%	10µM*	-24%	-31	-5%
O=C(O)CCSc1nnc(-c2ccc(Cl)cc2Cl)o1	-4%	x	-18%	-76*	-5%
COc1cc(/C=C/CN2CCOc3ccc(C(O)c4cccnc4)cc3C2)ccc1O (centres undefined)	-7%	x	-16%	x	-14%
C=CCNC(=S)Nc1ccc(Cl)cc1	-10%	1%	19%	34	-8%
Cc1cc([N+](=O)[O-])ccc1NCc1ccccc1	-7%	-16%	x	x	-12%
CCOc1ccccc1CNC(=O)C(C)n1nc(C)c2c(C)n(-c3ccccc3)nc2c1=O (centres undefined)	-13%	6.3µM*	u	u	-9%
N#Cc1ccc(CSc2nnc(-c3cccs3)n2-c2ccccc2)cc1	x	0.63µM*	u	-29	x
COc1ccccc1C(c1c(N)n(C)c(=O)n(C)c1=O)C(C)[N+](=O)[O-] (centres undefined)	2%	2%	8%	-14	-9%
O=C(CN(c1cccc([N+](=O)[O-])c1)S(=O)(=O)c1ccccc1)NCc1ccccc1	-4%	8%	15%	-32	i
CC1=CN2C(=N)/C(=C/c3ccc([N+](=O)[O-])o3)C(=O)N=C2S1	109%	11%	25µM*	-96*	53%
O=C(Cc1csc(Nc2nc(=S)[nH]c3ccccc23)n1)NCc1cccc(Cl)c1	x	u	5%	9	x
COc1ccc(C2C=C(c3ccc(Cl)cc3)Nc3nc(-c4ccc(Cl)cc4)nn32)cc1 (centres undefined)	u	x	u	-101*	u
O=C(Oc1cccc(C(=S)N2CCOCC2)c1)c1ccc([N+](=O)[O-])cc1[N+](=O)[O-]	u	13%	-13%	-8	5.6µM*
COc1ccc(-n2c(=O)c3sc4ccccc4c3n(CC(=O)NCc3ccccc3)c2=O)cc1	2%	x	-15%	-105*	-6%
COc1cc(C#N)ccc1OC(=O)C1CCN(C(=O)c2ccc(F)cc2)CC1	-16%	5%	-9%	-22	-26%
CCn1c(C)c(C)c2cc(C(=O)NCCN3CCCCCC3)ccc21	x	13µM*	-21%	-25	x
CSCCC(NS(=O)(=O)c1ccc2c(c1)oc(=O)n2C)C(=O)Nc1ccc(Cl)cc1 (centres undefined)	-3%	x	19%	-8	-10%
SMILES	VACV Venus inh	HCV inhibitor	FMDV inh	HCMV inh	VACV mCherry inh
COc1ccc(CCNC(=O)c2ccc3ccccc3n2)cc1OC	-8%	u	-27%	-25	-9%
COc1cc2c(cc1NC(=O)CSc1nnc(COc3ccc(Cl)cc3)n1C)oc1ccccc12	x	6.3µM*	-10%	39	x
O=C(CN(c1cccc([N+](=O)[O-])c1)S(=O)(=O)c1ccccc1)N(Cc1ccccc1)Cc1ccccc1	-7%	3%	-7%	-62*	i
O=C(NCCO)c1cc2c([nH]c3ccccc32)c(-c2ccc(F)cc2)n1	-13%	11µM*	-20%	-35	-7%
c1ccc(-c2csc(N3CCCCCC3)n2)cc1	-18%	11%	41%	8	i
O=C(C1CCC(=O)N(C2CCCC2)C1)N1CCN(Cc2cccc(Cl)c2)CC1 (centres undefined)	-10%	-2%	-7%	-72*	-17%
CC(C)(C)c1cc(C=C(C#N)C#N)cc(C(C)(C)C)c1O	u	u	4µM*!	-100*	1µM*!
COc1cc2c(cc1NC(=O)CSc1nnc(Cc3cccs3)n1C)oc1ccccc12	-28%	10µM*	-7%	22	x
CCOC(=O)c1ccc(-n2c(N)c(C(=O)OC)c3nc4ccccc4nc32)cc1	-7%	x	-21%	u	-16%
O=C(CCl)Nc1cccc(S(=O)(=O)NC2=NCCCCC2)c1	x	6.3µM*	u	-102*	x
O=c1[nH]c(=O)n(C2OC(CO)C(O)C2O)cc1F (centres undefined)	u	u	5%	x	1µM*
O=c1[nH]c(=S)ccn1C1OC(CO)C(O)C1O (centres undefined)	-4%	30%	-12%	16	-7%
Cc1ccc(-n2nnnc2SCC(=O)Nc2ccccc2N2CCCCC2)cc1C	u	10µM*	-1%	-27	x
Cc1ccc(S(=O)(=O)N2CCOCC2)cc1NC(=O)c1cc2ccccc2oc1=O	-9%	8%	-2%	-101*	-11%
CC1CC(C)CN(c2nc(NCc3ccco3)nc(N)c2[N+](=O)[O-])C1 (centres undefined)	-14%	u	u	-67*	-1%
COC(=O)c1cc(NC(=O)c2cc(-c3ccccc3Cl)oc2C(F)(F)F)ccc1N1CCOCC1	x	16µM*	-21%	-7	x
Cc1cccc(N2CCN(CCCNC(=O)C3CCCN(c4ncnc5c4nc4n5CCCCC4)C3)CC2C)c1 (centres undefined)	u	u	u	u	-24%
Cc1csc(C)[n+]1CCC1CCCCC1	u	x	x	x	-22%
CSc1nn(Cc2cccc(Cl)c2)c(N(C(C)=O)C(C)=O)c1S(=O)(=O)c1ccccc1	u	x	0%	-19	u
COC(=O)N=Nc1c(O)[nH]c2ccc(Br)cc12	-10%	-44%	0%	-23	-28%
COc1ccc(C2=Nn3c(nnc3-c3ccc(OC)cc3)SC2)cc1	x	3.5µM*	u	-101*	x
Cc1cc(C)c(C(=O)Nc2ccccc2)c(SCC(=O)Nc2ccc(Br)cc2C)n1	-14%	x	-11%	-69*	-17%
COc1ccc2nc(N3CCCC(C(=O)NCCCN4C(C)CCCC4C)C3)sc2c1 (centres undefined)	-14%	u	37%	24	-25%

Source: PubChem BioAssay
